Bioassay records deposited in PubChem BioAssay by Broad Institute.
Compounds with a hit are over-represented: about 3.8% of the library has one in this group of screens.
HSF1 activator – increases HSF-1 driven luciferase reporter signal; NIH3T3-HGL HSF-1 luciferase reporter, MG132, 8 h; 100% = twice DMSO control signal; activation, % at 9 µM; 300,000 tested, 1.7% active;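 active means mean replicate activation of at least 50% with a set share of replicates each reaching 50%; inconclusive means only one of those two conditions met; inactive means mean below 50% and too few replicates reaching it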;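 further: 0% = median of the neutral control wells and 100% = twice that signal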
Wnt bcat act – activates Wnt/beta-catenin signaling in a reporter cell assay. AID 743398. activator, plate reader. activation, % at 9.35 µM. 300,000 tested, 1.2% active; in the data active means activation above about 30%, passing the limit was not always enough; inconclusive means no clear call, values can overlap the other calls;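 further: 0% = neutral control wells and 100% = positive control wells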
HSF1 inh – HSF1 inhibition | NIH3T3-HGL HSE-luciferase, MG132-induced, luminescence 8 h; active compounds read low | activity change, negative = inhibition, % at 7.5 µM (by protocol) | 300,000 tested, 0.77% active | AID 2098;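 active means more than half of replicate wells show activity change below -50%, luminescence cut by over half; inconclusive means some wells, but at most half, below -50%; inactive means no replicate well below -50%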;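 further: luciferase reports HSF-1 transcriptional activity via heat shock element; 0% = median of DMSO wells and -100% = zero luminescence signal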
MITF act – activators of MITF-driven TRPM1 promoter activity in SK-MEL-5 cells; activation, % at 12.5 µM; 300,000 tested, 0.75% active; SK-MEL-5 TRPM1-promoter luciferase, 24 h; % of positive control, neutral wells = 0;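 active means mean activation of at least 80% with every replicate also reaching 80%; inconclusive means mean reaches 80% but some replicate falls short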;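 further: 0% = neutral control wells and 100% = parthenolide positive control wells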
esBAF inh – blocks esBAF chromatin remodeling in mouse ES cells. Bmi1-luciferase knock-in reporter, 24 h; 100% = twice the neutral-well signal. reporter increase, % at 12.5 µM. 350,000 tested, 2% active. AID 602393; in the data active means activation above about 40%; inconclusive means no clear call, values can overlap the other calls;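 further: 0% = median of the plate's neutral control wells and 100% = double that signal; a rise in the Bmi1 reporter signal indicates esBAF inhibition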
An asterisk follows results filed as active.

For CC=Cc1ccc2n(c1=O)C[C@@H]1[C@@H](CO)[C@H](C(=O)OC)[C@H]2N1CC1CC1 (mixture of isomers) the results were esBAF inh -5.
Screening COC(=O)[C@H]1[C@H](CO)[C@H]2Cn3c(ccc(C4=CCCCC4)c3=O)[C@@H]1N2C(=O)NC(C)C returned esBAF inh 0.
`O=C1CN=C(c2cc([N+](=O)[O-])ccc2Cl)c2cc([N+](=O)[O-])ccc2N1` gave HSF1 activator 7, Wnt bcat act 47*, HSF1 inh 7 and esBAF inh 1.
For O=C1NC2C(O)C(O)C(O)C(O)C2c2cc3c(c(O)c21)OCO3 (configuration not stated) the results were HSF1 activator 89*, Wnt bcat act -24, HSF1 inh 89* and MITF act -72.
Cc1cccc(S(=O)(=O)N2[C@@H]3c4ccc(-c5cccc(F)c5)c(=O)n4C[C@H]2[C@H](CO)[C@H]3C(=O)O)c1 was read as esBAF inh 0.
Screening CN1C(=O)NC(=O)C(C)(C2=CCCCC2)C1=O (configuration not stated) returned HSF1 activator 3, Wnt bcat act 0, HSF1 inh -5, MITF act 100* and esBAF inh 28.
`C=CCNC(=O)c1c(N)n(Cc2ccco2)c2nc3ccccc3nc12` gave HSF1 activator 134*, Wnt bcat act -5, HSF1 inh 97, MITF act -22 and esBAF inh -9.
For CN1C(=O)C(=Cc2cc([N+](=O)[O-])ccc2N2CCCCC2)C(=O)N(C)C1=O the results were HSF1 activator 5, Wnt bcat act 0, HSF1 inh -1 and MITF act -11.
O=C(Cc1ccncc1)N1CCCCN2[C@H](CO)[C@@H](c3ccc(C#Cc4ccccc4F)cc3)[C@@H]2C1 was read as esBAF inh 13.
Screening COc1ccc(-c2cc(=NCC(=O)O)c3ccccc3o2)cc1 returned HSF1 activator 49, HSF1 inh 10, MITF act 11 and esBAF inh 47*.
COC(=O)[C@@H]1[C@@H](CO)[C@@H]2Cn3c(ccc(C4=CCCCC4)c3=O)[C@H]1N2Cc1cccnc1 was read as esBAF inh -1.
Screening Cc1ccc(N2C(=O)NC(=O)/C(=C/c3cnn(-c4ccc(C)cc4)c3)C2=O)cc1 returned HSF1 activator -75, HSF1 inh -70* and MITF act -9.
Screening O=C1c2ccccc2-c2cc3ccccc3cc21 returned Wnt bcat act 46* and MITF act 33.
`O=C1c2ccccc2-c2cccc3cccc1c23` gave Wnt bcat act 16, MITF act 36 and esBAF inh inconclusive.
Screening O=C1NC2C(=CC(O)C(O)C2O)c2cc3c(c(O)c21)OCO3 (configuration not stated) returned Wnt bcat act -26.
For COC(=O)[C@H]1[C@H](CO)[C@H]2Cn3c(ccc(-c4cccc(C(=O)N(C)C)c4)c3=O)[C@@H]1N2C(=O)NC(C)C the results were esBAF inh 5.
Screening COc1ccc2c(c1)/C(=C/c1cnc[nH]1)C(=O)N2 returned HSF1 activator 32, Wnt bcat act 13, HSF1 inh 32, MITF act -34 and esBAF inh 52*.
`COc1cc(CC2C(=O)N(C)C(=O)N(C)C2=O)ccc1OCc1ccccc1` gave HSF1 activator 11, Wnt bcat act 28, HSF1 inh 4, MITF act 43 and esBAF inh 46*.
Cc1cc(C(=O)OCC(=O)Nc2ccccc2F)c(C)n1C1CC1 was read as Wnt bcat act 9, MITF act 85* and esBAF inh 57*.
For COC(=O)[C@H]1[C@H](CO)[C@H]2Cn3c(ccc(-c4ccccc4OC)c3=O)[C@@H]1N2Cc1ccccc1 the results were esBAF inh 3.
Screening O=C(c1ccccc1)N1CCC2(CC1)OCCO2 returned HSF1 activator 2, Wnt bcat act -1, HSF1 inh 0, MITF act -6 and esBAF inh 12.
For CN1C(=O)C(=Cc2sc(=O)n(-c3ccccc3)c2N2CCCCC2)C(=O)N(C)C1=O the results were HSF1 activator 67*, Wnt bcat act 1 and HSF1 inh 27.
Screening CN1CC(C(=O)c2ccccc2)C(C(=O)c2ccccc2)C1 (configuration not stated) returned Wnt bcat act 2 and esBAF inh 57*.
Screening O=C(c1ccc2c(c1)OCO2)N1CCC2(CC1)OCCO2 returned HSF1 activator -76, HSF1 inh -68*, MITF act 9 and esBAF inh 2.
For CC=Cc1ccc2n(c1=O)C[C@H]1[C@H](CO)[C@@H](C(=O)OC)[C@@H]2N1CC1CCCCC1 (mixture of isomers) the results were esBAF inh -2.
For O=C1/C(=C/c2ccccc2)C[C@@]2(O)[C@H]3Cc4ccc(O)c5c4[C@@]2(CCN3CC2CC2)C1O5 (some centres not stated) the results were MITF act -108 and esBAF inh 54*.
For O=C1Nc2ccccc2/C1=C/c1cnc[nH]1 the results were HSF1 activator 66*, Wnt bcat act 4, HSF1 inh 38, MITF act -17 and esBAF inh 17.
For COC(=O)[C@@H]1[C@@H](CO)[C@@H]2Cn3c(cccc3=O)[C@H]1N2C(=O)C1CC1 the results were esBAF inh -3.
`O=C(O)[C@H]1[C@H](CO)[C@H]2Cn3c(ccc(-c4ccncc4)c3=O)[C@@H]1N2C(=O)C1CC1` gave esBAF inh -7.
For O=C(c1ccc(Cl)cc1)C1CCCN(Cc2ccc3c(c2)OCCO3)C1 (configuration not stated) the results were HSF1 activator -69, Wnt bcat act -7, HSF1 inh -60*, MITF act -3 and esBAF inh 6.
For COC(=O)[C@H]1[C@H](CO)[C@H]2Cn3c(ccc(-c4cncnc4)c3=O)[C@@H]1N2S(=O)(=O)c1ccccc1C the results were esBAF inh -4.
`c1ccc2oc(-c3ccc4c(c3)CNCc3cnnn3-4)cc2c1` gave Wnt bcat act 3 and esBAF inh 66*.
`CC(C)(C)C(=O)c1cn(CC(=O)NCc2ccco2)c2ccccc12` gave HSF1 activator 17, Wnt bcat act -1, HSF1 inh 9 and MITF act 85*.
For c1cc2c(cc1N1CCCCC1)CNCc1cnnn1-2 the results were Wnt bcat act -1 and esBAF inh -1.
Screening COc1cccc(OCc2cc(C(=O)N3C[C@H]4C[C@@H](C3)c3cccc(=O)n3C4)no2)c1 returned HSF1 activator 73*, Wnt bcat act 28, HSF1 inh 43, MITF act 101* and esBAF inh 73*.
COC(=O)[C@@H]1[C@@H](CO)[C@@H]2Cn3c(ccc(-c4cccnc4)c3=O)[C@H]1N2CCc1ccccc1 was read as esBAF inh 3.
